Giardia FBPA inh: blocks Giardia fructose-bisphosphate aldolase activity; A8B2U2; purified Giardia FBPA; 290,000 tested, 0.71% active; Potency, µM (series often up to 59.6 µM), actives largely listed as inhibitors; also: nearly all actives have a fitted effect of over 55% in size
Target sequence (A8B2U2 whole entry, looked up): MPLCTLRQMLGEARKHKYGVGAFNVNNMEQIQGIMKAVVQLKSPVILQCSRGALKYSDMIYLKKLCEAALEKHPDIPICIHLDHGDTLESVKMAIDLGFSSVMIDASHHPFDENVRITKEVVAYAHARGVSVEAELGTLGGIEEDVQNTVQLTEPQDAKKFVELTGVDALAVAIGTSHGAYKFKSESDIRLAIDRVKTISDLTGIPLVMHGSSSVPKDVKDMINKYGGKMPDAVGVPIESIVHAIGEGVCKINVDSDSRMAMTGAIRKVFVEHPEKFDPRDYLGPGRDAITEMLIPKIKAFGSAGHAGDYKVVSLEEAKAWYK
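Giardia FBPA (40 nM reagent) was preincubated 10 min at RT with compound (up to 57.5 uM final), then substrate plus GAPDH/TPI/NAD/arsenate coupling system with diaphorase/resazurin was added; resorufin fluorescence (525/598 nm) was read after 20 min.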
Pf growth 48h: inhibits P. falciparum growth in the first generation, 48 h | P. falciparum luciferase growth in erythrocytes, 48 h | Potency, µM (highest dose often 28.7 µM), actives largely listed as inhibitors | 310,000 tested, 5.9% active
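Parasite viability was followed by luminescence of a genomically integrated firefly luciferase. Cultures held 0.1% parasitemia at 2% hematocrit (final), incubated under 5% CO2 at 37 C.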
Shiga toxin inh: Shiga toxin inhibition | Vero cells, Shiga toxin protein synthesis inhibition reporter | inhibition, % at 38.7 µM | 290,000 tested, 9.2% active | AID 2315; in the data active = inhibition mostly above about 28%, no sharp cut-off; inactive = mostly below about 43%
NS1 inh: inhibitors of influenza NS1 protein function. 270,000 tested, 0.4% active. Potency, µM (series often up to 46.1 µM); calls by dose curve; also: actives are rising curves; nearly all actives have a fitted effect of over 50% in size
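Growth recovery, yeast-based: influenza A NS1 expressed in S. cerevisiae causes slow growth, and suppressors are detected by OD600. The parent strain without NS1 is used as positive control.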
Pf growth 96h: P. falciparum growth inhibition at 96 hours. P. falciparum luciferase reporter growth, 96 h. Potency, µM (highest dose often 28.7 µM), hits mostly inhibitors. 320,000 tested, 6.9% active
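Infected RBCs, 2% Hct / 0.05% parasitemia final; luciferase-reporter P. falciparum; cpd 96 h, 37 C, 5% CO2; luciferase detection reagent; luminescence.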
Cycloheximide cs: affects cycloheximide protein synthesis inhibition readout, counter-screen. cell reporter, cycloheximide protein synthesis inhibition counterscreen. max response, %. 300,000 tested, 12% active; in the data active = max response mostly above about 13%, no sharp cut-off; inactive = mostly below about 14%; also: read at 38.3 µM for the half of the compounds with a filed dose
A number is an active result; – = inactive; ? = inconclusive; · = not tested or not shown. Only some compounds are listed: those with a hit (about 21% of all), similar ones and a draw of the others. Unless noted, calls follow the shape of the dose curve; as a rule, active = well fitted curve in the direction sought with a large enough effect; inconclusive = small, poorly fitted or top-dose-only effect, or another doubt; inactive = no such curve, though single readings can be large; an effect the other way counts as inactive or inconclusive.

SMILES	Giardia FBPA inh	Pf growth 48h	Shiga toxin inh	NS1 inh	Pf growth 96h	Cycloheximide cs
COc1cccc(N/C=C/C(=O)c2ccc(OC)c(OC)c2)c1	–	–	46	–	?	27
COc1ccc(OC)c(NC(=S)N2c3ccccc3CC2C)c1 (centres undefined)	·	?	–	–	?	–
COc1cccc(NC(=O)CN2CCN(C(=O)c3ccco3)CC2)c1	·	?	–	–	–	–
Cc1ccc(CC(CC(=O)Nc2cccc(C(F)(F)F)c2)C(=O)O)cc1 (centres undefined)	–	–	–	·	15µM	–
O=S(=O)(c1ccccc1)N1CCN=C1SCc1ccc(Cl)c(Cl)c1	–	?	–	–	?	–
Cn1c(SCc2ccccc2Br)nc2ccccc2c1=O	–	–	–	–	?	–
Cc1cnc(C(=O)OCC(=O)Nc2ccccc2-c2ccccc2)cn1	·	–	·	·	–	·
CC(C)(C)C(=O)NC(=S)NCCc1ccccc1	–	–	90	–	–	39
Cc1cc(NC(=O)CCC(=O)N(Cc2ccc(F)cc2)C(C(=O)NC2CCCC2)c2ccco2)no1 (centres undefined)	–	–	–	–	–	–
O=C(Nc1cccc(-c2cccc(F)c2)c1)C1CCN(CC2CCOC2)CC1 (centres undefined)	·	?	–	–	–	–
CCOc1cccc(/C=N/N2C(C)CCCC2C)c1O (centres undefined)	–	–	–	–	–	30
O=[N+]([O-])c1cccc(-c2nnc(-c3ccccc3F)o2)c1	–	–	22	–	?	30
COc1ccccc1-n1c(=O)c(C#N)c(-c2ccc([N+](=O)[O-])cc2)c2cc(C(=O)c3ccccc3O)cnc21	–	2.6µM	–	–	1.9µM	–
Cc1nc2nc(N)nn2c(C)c1C/C=C/c1ccccc1	–	–	–	·	–	–
COc1ccc(NC(=S)N2CCc3ccccc3C2)cc1OC	–	–	48.7	·	–	–
Cc1nccn1C[C@@H]1CCc2c(c3ccccc3n2C)C1=O	–	–	–	–	–	–
Cc1cc(C(=O)CSc2nnc(-c3ccc(Cl)cc3)n2C)c(C)n1CC1CCCO1 (centres undefined)	·	?	–	–	–	–
COC(=O)c1c(NC(=O)c2cccc(N3C(=O)CCC3=O)c2)sc2c1CCN(C(C)=O)C2	·	–	–	–	9.3µM	–
COCCNc1ncnc2ccc(-c3ccc(N(C)C)cc3)cc12	–	·	·	·	·	·
Cc1ccc(OCc2cc(C(=O)N(CCO)Cc3cccs3)no2)cc1C	·	–	160	–	–	51
COc1ccc(Nc2c3c(c(C#N)c4nc5ccccc5n24)CCC3)cc1	–	?	–	–	9.3µM	–
CC(C)(C)c1ccc(C(=O)c2cn[nH]c2-c2ccccc2O)cc1	–	–	58	–	?	42
Cc1ccc(C(=O)NNC(=O)c2ccccc2O)cc1S(=O)(=O)N1CCCCC1	·	?	·	·	–	·
CCC(CC)NC(=O)c1cc(OC)c(OC)c(OC)c1	–	–	–	–	?	–
Cc1cc(NC(=O)CSc2nc3c(c(=O)n2Cc2ccccc2)SC(C)C3)no1 (centres undefined)	–	1.9µM	–	–	1.5µM	–
SMILES	Giardia FBPA inh	Pf growth 48h	Shiga toxin inh	NS1 inh	Pf growth 96h	Cycloheximide cs
Cc1cccc(OCCOc2ccc(/C=N/NC(=O)Cc3nnc(N)s3)cc2)c1	–	–	–	–	–	–
N#CC1(NC(=O)COC(=O)c2cc(O)c3ccccc3c2O)CCCCC1	·	?	·	·	12µM	·
Fc1ccc(NC(=S)NC23CN4CN(CN(C4)C2)C3)cc1	–	–	–	–	–	–
O=C(OCC(=O)N1CCOCC1)c1cccc(F)c1	–	–	94	–	–	48
Cc1csc(NC(=O)c2cc3c(s2)CCC3)n1	–	–	86.2	–	–	64.4
O=C(O)CC[C@]1(C(=O)O)CCC(=O)c2ccccc21	·	·	·	–	·	·
Cc1ccnc2nc(C(=O)Nc3nccs3)nn12	–	–	–	–	·	21.7
COc1cc([N+](=O)[O-])ccc1NC(=S)NNC(=O)c1ccc2c(c1)OCO2	·	–	–	–	–	–
O=C(Nc1cc(Cl)ccc1N1CCOCC1)c1ccc(Br)o1	·	–	65	–	–	69
NC1=NC(=O)/C(=C\c2ccc(-c3ccc(Cl)cc3)o2)S1	–	–	30	–	–	13
